Results as given in PubChem BioAssay AID1159580 (chemical genetic matrix, 2015).
Where “and” joins values, the source holds several entries; their conditions need not be identical. Equal entries are not always repeated. Hit rate of the full screen: of about 5,500 compounds, about 2,000 (36%) were called active. About 18% were inconclusive and are not listed. Cut-off read from the data, not from the text of the source: active = normalized growth mostly below about 0.91 (no sharp cut-off); inconclusive = no clear call, values can overlap the other calls; inactive = mostly above about 0.92. Some of the results follow.

Assay: chemical genetic growth profiling, strain panel (AID 1159580);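 note: tested at 20 µM; growth read once vehicle control cultures reached saturation at 30 °C; 1 = growth at the plate median or of vehicle wells; lower values mean less growth of the strain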
Details: S. cerevisiae deletion strains, growth OD

Measured: normalized growth

CC[C@@]1(O)C[C@H](O[C@H]2C[C@H](N(C)C)[C@H](O)[C@H](C)O2)c2c(cc3c(c2O)C(=O)c2c(O)ccc(O)c2C3=O)[C@H]1C(=O)OC
active: locus YAL021C, strain ccr4, stronger effect = lower value 0.83 | locus YAL026C, strain drs2, stronger effect = lower value 0.813 | locus YAL030W, strain snc1, stronger effect = lower value 0.919 | locus YBL061C, strain skt5, stronger effect = lower value 0.875 | locus YBR021W, strain FUR4, stronger effect = lower value 0.143 | locus YBR023C, strain chs3, stronger effect = lower value 1.52 [resistant] | locus YBR229C, strain ROT2, stronger effect = lower value 0.152 | locus YBR231C, strain swc5, stronger effect = lower value 0.794 | locus YBR279W, strain paf1, stronger effect = lower value 0.901 | locus YCL011C, strain gbp2, stronger effect = lower value 0.0988 | locus YCL016C, strain dcc1, stronger effect = lower value 0.893 | locus YCL029C, strain bik1, stronger effect = lower value 0.205 | locus YDL035C, strain GPR1, stronger effect = lower value 0.0755 | locus YDL074C, strain BRE1, stronger effect = lower value 0.141 | locus YDL101C, strain DUN1, stronger effect = lower value 0.0945 | locus YDL134C, strain PPH21, stronger effect = lower value 0.0874 | locus YDL192W, strain arf1, stronger effect = lower value 0.106 | locus YDR069C, strain doa4, stronger effect = lower value 0.68 | locus YDR101C, strain arx1, stronger effect = lower value 0.18 | locus YDR137W, strain rgp1, stronger effect = lower value 0.703 | locus YDR150W, strain NUM1, stronger effect = lower value 0.112 | locus YDR162C, strain NBP2, stronger effect = lower value 0.0578 | locus YDR297W, strain sur2, stronger effect = lower value 0.873 | locus YDR318W, strain mcm21, stronger effect = lower value 0.125 | locus YDR334W, strain swr1, stronger effect = lower value 0.816 | locus YDR335W, strain msn5, stronger effect = lower value 0.854 | locus YDR388W, stronger effect = lower value 0.0868 | locus YDR502C, strain sam2, stronger effect = lower value 0.125 | locus YEL037C, strain rad23, stronger effect = lower value 0.874 | locus YEL061C, strain CIN8 (second series), stronger effect = lower value 0.879 | locus YEL061C, strain CIN8, stronger effect = lower value 0.071 | locus YER015W, strain faa2, stronger effect = lower value 0.821 | locus YER110C, stronger effect = lower value 0.559 | locus YER111C, strain swi4, stronger effect = lower value 0.767 | locus YER155C, strain BEM2 (second series), stronger effect = lower value 0.848 | locus YER155C, strain BEM2, stronger effect = lower value 0.144 | locus YER167W, strain BCK2, stronger effect = lower value 0.0725 | locus YFR010W, strain ubp6, stronger effect = lower value 0.813 | locus YGL086W, strain mad1, stronger effect = lower value 0.281 | locus YGL173C, strain kem1, stronger effect = lower value 0.716 | locus YGL248W, strain PDE1, stronger effect = lower value 0.0787 | locus YGL253W, strain hxk2, stronger effect = lower value 0.86 | locus YGR078C, strain PAC10, stronger effect = lower value 0.0806 | locus YGR135W, strain pre9, stronger effect = lower value 0.0948 | locus YGR252W, strain gcn5, stronger effect = lower value 0.225 | locus YHR027C, strain rpn1, stronger effect = lower value 0.812 | locus YHR079C, strain IRE1 (second series), stronger effect = lower value 0.477 | locus YHR094C, strain hxt1, stronger effect = lower value 0.402 | locus YHR129C, strain ARP1, stronger effect = lower value 0.0918 | locus YHR142W, strain chs7, stronger effect = lower value 0.745 | locus YHR200W, strain rpn10, stronger effect = lower value 0.0997 | locus YIL066C, strain RNR3, stronger effect = lower value 0.073 | locus YIL073C, strain SPO22, stronger effect = lower value 0.134 | locus YIR030C, strain dcg1, stronger effect = lower value 0.179 | locus YJL092W, strain hpr5, stronger effect = lower value 0.905 | locus YJL095W, strain BCK1 (second series), stronger effect = lower value 0.877 | locus YJL134W, strain LCB3, stronger effect = lower value 0.167 | locus YJL164C, strain tpk1, stronger effect = lower value 0.832 | locus YJL166W, strain qcr8, stronger effect = lower value 0.875 | locus YJL168C, strain set2, stronger effect = lower value 0.272 | locus YJL187C, strain SWE1 (second series), stronger effect = lower value 0.0876 | locus YJR043C, strain POL32, stronger effect = lower value 0.113
0.121 (active) and 0.997 (inactive): locus YJL095W, strain BCK1, stronger effect = lower value
inactive: locus YBR009C, strain hhf1, stronger effect = lower value 0.924 | locus YBR171W, strain sec66, stronger effect = lower value 1.03 | locus YCL069W, strain vba3, stronger effect = lower value 0.948 | locus YCR088W, strain abp1, stronger effect = lower value 0.954 | locus YDL005C, strain med2, stronger effect = lower value 1.03 | locus YDL040C, strain nat1, stronger effect = lower value 0.962 | locus YDL185W, strain tfp1, stronger effect = lower value 0.956 | locus YDR001C, strain nth1, stronger effect = lower value 0.932 | locus YDR159W, strain sac3, stronger effect = lower value 0.906 | locus YDR195W, strain ref2 1.05 | locus YDR392W, strain spt3, stronger effect = lower value 0.823 | locus YEL003W, strain gim4, stronger effect = lower value 0.942 | locus YER016W, strain bim1, stronger effect = lower value 0.954 | locus YGL078C, strain dbp3, stronger effect = lower value 0.973 | locus YGL167C, strain pmr1, stronger effect = lower value 0.955 | locus YGL227W, strain vid30, stronger effect = lower value 1.02 | locus YGL240W, strain doc1, stronger effect = lower value 0.966 | locus YHR013C, strain ard1, stronger effect = lower value 0.935 | locus YHR079C, strain IRE1, stronger effect = lower value 0.987 | locus YIL125W, strain kgd1, stronger effect = lower value 0.959 | locus YJL115W, strain asf1, stronger effect = lower value 0.947 | locus YJL129C, strain trk1, stronger effect = lower value 1.05 | locus YJL154C, strain vps35, stronger effect = lower value 0.929
0.113 (active) and 0.995 (inactive): locus YHR030C, strain SLT2, stronger effect = lower value
